# A selection: hits, their analogues and other compounds. The true share with any hit is near 3.4%.
# hcDAF-12 act: H. contortus DAF-12 nuclear receptor activators, primary screen, cell-based, luminescence, HEK293, lit1-tk-luc reporter; HEK293 hcDAF-12 lit1-tk-luc reporter; 0% DMSO, 100% Δ7-dafachronic acid; activation, % at 6.8 µM; hit rate 1.4% among 370,000;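 active means activation above the mean of all tested compounds plus 3 SD, cut at about 5.5% in these data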
# APP 5'UTR act: activators of APP 5'UTR luciferase reporter, primary screen, SH-SY5Y cells | hit rate 1% among 190,000 | activation, % at 2 µM | SH-SY5Y APP 5'UTR luciferase reporter, luminescence; zero percent = DMSO vehicle wells;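 active means activation above a set limit, based on mean plus 3 SD of controls, cut at about 140% in these data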
# ssDAF12 agonist: S. stercoralis DAF-12 nuclear receptor activators, primary screen, cell-based, luminescence, HEK293, GRIP1 co-expression, lit1-tk-luc | HEK293 ssDAF-12/GRIP1 lit1-tk-luc reporter; % of 3 µM dafachronic acid response | activation, % at 6.8 µM | hit rate 1% among 370,000 | AID 652126, 2013;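 active means activation above the mean over all tested compounds plus 3 SD, cut at about 0.9% in these data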
# NF-kB neuron act: activators of NF-kB expression in neurons, primary screen, cell-based, HTS; human neuronal cells, NF-kB reporter expression; stronger effect = higher value; fold change at 12.5 µM; hit rate 1.6% among 190,000; AID 1239, 2008; in the data active means fold change above about 3.3
# hgDAF12 agonist: H. glycines DAF-12 receptor agonists, primary screen, cell-based, luminescence, HEK293, GAL4 fusion, UAS-luciferase; Nuclear hormone receptor DAF-12 (Heterodera glycines), GAL4 fusion; HEK293 GAL4-hgDAF12 UAS-luciferase reporter, agonist luminescence; normalized to butyrate control; activation, % at 6.8 µM; hit rate 1.8% among 370,000;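 active means activation above a cutoff set at the mean of all screened compounds plus 3 SD, cut at about 10% in these data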
# LXRb hcDAF ctr: LXR agonists, Gal4 luciferase reporter, confirmation, counter-screen for hcDAF-12 agonist project, cell-based, luminescence, HEK293, H. contortus campaign | AID 743027, 2013 | HEK293 Gal4-LXR tk-luc reporter, 24 h; normalized: DMSO 0%, positive control 100% | activation, % at 6.8 µM | shares compounds with hcDAF-12 act | 3,400 tested, under 10 active;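 active means mean percent activation of the reporter above a cutoff set as the average over tested compounds plus their standard deviation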
# Target sequence (P55055 whole entry, looked up, the tested form may be a part): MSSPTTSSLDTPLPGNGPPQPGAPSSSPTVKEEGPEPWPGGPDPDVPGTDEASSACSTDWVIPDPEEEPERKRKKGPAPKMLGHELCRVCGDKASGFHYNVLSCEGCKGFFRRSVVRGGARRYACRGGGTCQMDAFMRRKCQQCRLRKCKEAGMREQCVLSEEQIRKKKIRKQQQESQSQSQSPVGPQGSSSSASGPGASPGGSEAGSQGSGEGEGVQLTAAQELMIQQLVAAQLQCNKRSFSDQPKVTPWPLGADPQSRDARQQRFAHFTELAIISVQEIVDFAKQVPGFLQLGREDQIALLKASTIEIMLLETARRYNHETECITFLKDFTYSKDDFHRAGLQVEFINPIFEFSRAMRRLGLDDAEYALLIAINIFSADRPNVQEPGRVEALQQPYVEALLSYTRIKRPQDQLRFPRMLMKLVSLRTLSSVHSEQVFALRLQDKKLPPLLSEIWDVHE
# hcDAF12 conf: H. contortus DAF-12 receptor agonists, confirmation, cell-based, luminescence, HEK293, lit1-tk-luc, triplicate; shares compounds with hcDAF-12 act; AID 743032, 2013; activation, % at 6.8 µM; HEK293 hcDAF-12 lit1-tk-luc reporter; % of Δ7-dafachronic acid response; hit rate 61% among 3,400;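 active means mean activation across triplicate tests above the threshold derived from the earlier primary screen, cut at about 5.5% in these data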
# Hits are given with their value; – = inactive; · = not tested or not shown; ! = a repeat was not active.
SMILES,hcDAF-12 act,APP 5'UTR act,ssDAF12 agonist,NF-kB neuron act,hgDAF12 agonist,LXRb hcDAF ctr,hcDAF12 conf
Cc1c(/C=N/NC(=O)c2ccc3c(c2)OCO3)cnn1C,–,–,–,–,–,·,·
c1ccc(-c2nnc(-c3ccccn3)s2)nc1,9.6,·,1.0,·,13,–,14
C=CCN1C(=O)[C@@H](CC(=O)N2CCC(c3ccccc3)CC2)[C@]2(C(=O)OC)CCCCC=C12,–,·,–,·,–,·,·
CC(C)(C)OC(=O)N/N=C/c1c[nH]c2ccccc12,11,–,1.4,–,12,–,6.6
O=C(NC1CCCCN(Cc2ccc(Cl)cc2)C1=O)c1cc(-c2ccccc2)no1 (centres undefined),–,·,–,·,–,·,·
O=c1c(-c2cccc3ccccc23)[n+]([O-])c2ccccc2n1O,7.3,–,–,–,–,–,5.9
CCOc1ccc(NC(=O)c2ccccc2CO)cc1,–,–,–,–,–,·,·
COC(=O)[C@]12C[C@H](CC(=O)NCc3cccc(C(F)(F)F)c3)C(=O)N(Cc3cccc4ccccc34)C1=C[C@H](C(C)C)O[C@@H]2C1CC1,–,·,–,·,–,·,·
N#C/C(=C/c1ccc([N+](=O)[O-])cc1)C(=O)Nc1ccccc1O,11,–,–,–,–,–,–
CC(C)(C)CCNc1nc(-c2ccccn2)nnc1-c1ccccc1,–,·,–,·,–,·,·
CN(Cc1ccccc1)C(=O)OCc1cn(Cc2ccc(F)cc2F)nn1,–,·,–,·,–,·,·
Cc1ccc2nc(-c3sc4nc(C)ccc4c3N)[nH]c2c1,14,–,3.2,5.9,15,–,28
CCNC(=O)N(C)[C@H]1C[C@H]2c3[nH]c4cccc(-c5cccc(F)c5)c4c3CCN2C(=O)[C@H]1[C@H](C)O,–,·,–,·,–,·,·
Cn1c(=O)c(-c2cc(Br)ccc2N)nc2ccccc21,11,–,1.2,–,–,–,13
COc1cc(C(=O)NC2CCCCN(Cc3cccc(Cl)c3)C2=O)cc(OC)c1OC (centres undefined),–,·,–,·,–,·,·
COc1cccc(C(=O)Nc2ccccc2)c1,–,–,–,–,–,·,·
O=C(O)c1cc(-c2ccc(-c3ccc(F)cc3)o2)nc2ccccc12,13,·,–,·,11,–,6.8
CCOC(=O)c1sc(=NC(=O)c2ccc(C)cc2)n(C)c1C,9.7,–,1.2,3.67,11.2,–,9.7
CCc1ccc(-c2nc(CS(=O)CC(=O)NC3CC3)c(C)o2)cc1 (centres undefined),–,·,–,·,–,·,·
COC(=O)C[C@H]1CC[C@@H]2[C@H](COc3ccc(NS(C)(=O)=O)cc3C(=O)N2C)O1,–,·,–,·,–,·,·
c1ccc2[nH]c(-c3ccnc4ccccc34)nc2c1,6.7!,–,–,–,–,–,7.9
Cc1cccn2c1nc(=S)n2C(=O)c1ccco1,9.5,147,–,–,12,–,9.2
C=CCOC(=O)N[C@H](c1ccccc1)[C@H](C)/C=C/CC(=O)OC,–,·,–,·,–,·,·
O=C(Nc1ccc2nc(-c3ccc(Br)o3)[nH]c2c1)c1ccco1,–,·,–,–,–,·,·
CC(C)C(C(=O)NC(C)(C)C)N1C(=O)c2ccccc2C1=O (centres undefined),–,–,–,–,–,·,·
CN(C(=O)c1ccc2c(Cl)c3c(nc2c1)CCC3)c1ccccc1,–,–,–,–,–,·,·

# Bioassay records as filed in PubChem.
